Reference: PubChem BioAssay
Activity calls are given as the source filed them. Unless noted, no rule for the calls is given here.

Columns and labels:
[1] = system: XIP peptide (Xip251-270) binding; assay: small-molecule binders of XIP peptide, primary screen, biochemical, small-molecule microarray, fluorescence 635/667 nm, 0.1 µg/mL protein (AID 1182); details: fluorescent protein binding, 635 nm, higher = more signal, called active from +8 up or from −8 down
[2] = system: XIP peptide (Xip251-270); assay: small-molecule binders of XIP peptide, primary screen, biochemical, small-molecule microarray, fluorescence 635/667 nm, 0.5 µg/mL protein (AID 1183); details: small-molecule microarray binding, fluorescence 635 nm; higher = more signal
[3] = Plasmodium falciparum growth inhibition, primary screen, strain 3D7, DAPI fluorescence, 100 nL (AID 1184);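 also: parasites grown inside human red blood cells in medium with human serum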; details: P. falciparum 3D7 growth, 3 d, higher = more signal
[4] = target: Homeobox protein Hox-A13 (Mus musculus) (UniProt Q62424); assay: inhibitors of HoxA13-DNA binding, primary screen, biochemical, fluorescence polarization, labeled oligonucleotide (AID 1185); details: 15 min, higher = more signal, called active from +8 up or from −8 down
Homeobox protein Hox-A13 (Mus musculus), sequence (Q62424 whole entry, looked up): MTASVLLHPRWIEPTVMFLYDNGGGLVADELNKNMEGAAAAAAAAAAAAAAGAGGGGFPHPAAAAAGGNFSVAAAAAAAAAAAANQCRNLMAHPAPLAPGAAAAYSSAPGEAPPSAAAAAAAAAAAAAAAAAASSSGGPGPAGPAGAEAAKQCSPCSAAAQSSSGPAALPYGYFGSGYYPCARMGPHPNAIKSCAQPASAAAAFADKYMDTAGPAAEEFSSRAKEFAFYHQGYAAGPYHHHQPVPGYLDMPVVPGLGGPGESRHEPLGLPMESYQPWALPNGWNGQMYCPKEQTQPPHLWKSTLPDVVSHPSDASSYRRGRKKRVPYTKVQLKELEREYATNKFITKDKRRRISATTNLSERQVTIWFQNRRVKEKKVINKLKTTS

[5] = inhibitors of hydroxyurea-induced Chk1 phosphorylation, primary screen, imaging, HeLa, phospho-Chk1 antibody, percent positive cells (AID 1186); details: hydroxyurea-induced phospho-Chk1 immunofluorescence imaging, higher = more signal
[6] = inhibitors of hydroxyurea-induced Chk1 phosphorylation, primary screen, imaging, HeLa, phospho-Chk1 nuclear intensity (AID 1187); details: hydroxyurea-induced phospho-Chk1 immunofluorescence imaging, higher = more signal

C[N+](C)(C)CCCCCCNC(=O)[C@H]1C[C@H]2C(=O)NCC(=O)N2[C@H]1c1ccc(O)cc1
composite z-score [1]: 0.537 (inactive) | composite z-score [2]: 0.815 | z-score [3]: 0.089 | z-score [4]: -2.39 (inactive) | z-score [5]: -0.458 (inactive) | z-score [6]: -0.132 (inactive)

COC(=O)c1c2oc(c1C(=O)OC)C(=O)N(Cc1ccccc1)Cc1cn(nn1)C[C@H](Cc1ccccc1)NC(=O)N[C@H](CO)CC2
composite z-score [1]: -0.255 (inactive) | composite z-score [2]: -0.057 | z-score [3]: -0.886 | z-score [4]: -4.5 (inactive) | z-score [5]: -0.962 (inactive) | z-score [6]: -0.745 (inactive)

C[C@]1(C(=O)NC2CC2)c2ccccc2C(=O)N(Cc2ccccc2)[C@H]1c1ccc(CO)cc1
composite z-score [1]: -0.0942 (inactive) | composite z-score [2]: -0.227 | z-score [3]: -1.62 | z-score [4]: -1.31 (inactive) | z-score [5]: -0.483 (inactive) | z-score [6]: -0.567 (inactive)

CCOC(=O)C[C@H]1[C@H](OC(=O)Cc2ccc3c(c2)OCO3)[C@@H](NC(=O)Cc2ccc(OC)cc2)c2cc(OCCCO)ccc2N1C(=O)c1ccc2ccccc2n1
composite z-score [1]: -0.16 (inactive) | composite z-score [2]: 0.0481 | z-score [3]: -0.919 | z-score [4]: -3.37 (inactive) | z-score [5]: -0.996 (inactive) | z-score [6]: -0.347 (inactive)

Cc1ccccc1C(O)C1C=CC2C(=O)N(C)C(=O)C2N1N(c1ccccc1)c1ccccc1 (configuration not stated)
composite z-score [1]: -0.0728 (inactive) | composite z-score [2]: 0.649 | z-score [3]: 0.548 | z-score [4]: -1.17 (inactive) | z-score [5]: -0.274 (inactive) | z-score [6]: -0.168 (inactive)

CCOC(=O)C[C@H]1[C@H](OC(=O)c2ccccc2-c2ccccc2)[C@@H](NC(=O)c2ccc(-c3ccccc3)cc2)c2cc(OCCCO)ccc2N1C(=O)c1ccc2ccccc2n1
composite z-score [1]: -0.07 (inactive) | composite z-score [2]: 0.421 | z-score [3]: -0.557 | z-score [4]: -1.48 (inactive) | z-score [5]: -0.145 (inactive) | z-score [6]: -0.0265 (inactive)

COCCOC(=O)N1C(=O)[C@@]2(c3cc(C#CC4=CCCCC4)ccc31)[C@H](c1ccccc1OCCO)N1[C@H](c3ccccc3)[C@H](c3ccccc3)OC(=O)[C@H]1[C@@H]2C(=O)Nc1nc2ccccc2s1
composite z-score [1]: 0.469 (inactive) | composite z-score [2]: 0.484 | z-score [3]: -1.8 | z-score [4]: 3.53 (inactive) | z-score [5]: 0.325 (inactive) | z-score [6]: 0.587 (inactive)

CCOC(=O)C[C@H]1[C@H](OC(=O)c2cc3ccccc3oc2=O)[C@@H](NC(=O)c2ccc(-c3ccccc3)cc2)c2cc(OCCCO)ccc2N1C(=O)c1ccc2ccccc2n1
composite z-score [1]: 0.155 (inactive) | composite z-score [2]: 0.339 | z-score [3]: -0.949 | z-score [4]: -2.27 (inactive) | z-score [5]: -0.359 (inactive) | z-score [6]: -0.583 (inactive)

CC1CC/C=C\[C@H]2OC34C=CCN(c5ccc(Cl)cc5)C(=O)[C@H]3N(CCCCCO)C(=O)[C@]4(C)C2C(=O)O1 (some centres not stated)
composite z-score [1]: -0.546 (inactive) | composite z-score [2]: -0.613 | z-score [3]: -0.396 | z-score [4]: -4.96 (inactive) | z-score [5]: 1 (inactive) | z-score [6]: 0.917 (inactive)

CN(C)CCCNC(=O)[C@@H]1c2ccccc2C(=O)N(Cc2ccccc2Cl)[C@H]1c1ccc(CO)cc1
composite z-score [1]: 0.596 (inactive) | composite z-score [2]: 0.285 | z-score [3]: -0.424 | z-score [4]: -2.58 (inactive) | z-score [5]: 0.0357 (inactive) | z-score [6]: 0.0322 (inactive)

C[C@@H]1ON(c2ccc(C(=O)OC(C)(C)C)cc2)[C@H](c2ccc(O)cc2)[C@H]1C(=O)N1C(=O)OC[C@H]1Cc1ccccc1
composite z-score [1]: 0.047 (inactive) | composite z-score [2]: 0.599 | z-score [3]: -0.393 | z-score [4]: -3.64 (inactive) | z-score [5]: -0.0209 (inactive) | z-score [6]: -0.154 (inactive)

C=C(/C(=C/C[C@H](OC(C)=O)c1cccc(OCCO)c1)c1cnc2ccccc2c1)C(C)C
composite z-score [1]: -0.328 (inactive) | composite z-score [2]: -0.179 | z-score [3]: -1.28 | z-score [4]: -4.29 (inactive) | z-score [5]: -0.192 (inactive) | z-score [6]: -0.139 (inactive)

COC(=O)C(CC#Cc1ccc2c(c1)[C@]1(C(=O)N2)[C@H](c2ccccc2OCCO)N2[C@H](c3ccccc3)[C@H](c3ccccc3)OC(=O)[C@H]2[C@@H]1C(=O)NC[C@H](O)c1ccccc1)C(=O)OC
composite z-score [1]: 1.8 (inactive) | composite z-score [2]: 0.777 | z-score [3]: -2.22 | z-score [4]: -1.59 (inactive) | z-score [5]: -0.124 (inactive) | z-score [6]: -0.553 (inactive)

COc1ccc(NC(=O)O[C@H]2[C@H](OC(=O)Nc3ccccc3)[C@H](OC(=O)Nc3ccccc3)[C@@H](OC)O[C@@H]2CO)cc1
composite z-score [1]: 0.635 (inactive) | composite z-score [2]: 0.934 | z-score [3]: -2.37 | z-score [4]: -6.24 (inactive) | z-score [5]: 0.131 (inactive) | z-score [6]: 0.288 (inactive)

COc1ccccc1CN1C(=O)c2ccccc2[C@](Cc2ccccc2I)(C(=O)NCC(F)(F)F)[C@@H]1c1ccc(CO)cc1
composite z-score [1]: 0.931 (inactive) | composite z-score [2]: 0.909 | z-score [3]: -1.49 | z-score [4]: -4.98 (inactive) | z-score [5]: -0.0993 (inactive) | z-score [6]: -0.0597 (inactive)

CC(CO)N1C(=O)[C@@H]2[C@H]3C(=O)OCC=C[C@H]3OC23C=CCN(Cc2ccccc2)C(=O)[C@@H]13 (some centres not stated)
composite z-score [1]: -0.542 (inactive) | composite z-score [2]: 0.189 | z-score [3]: -0.379 | z-score [4]: -2.5 (inactive) | z-score [5]: -0.539 (inactive) | z-score [6]: -0.113 (inactive)

C=CCC(OC(C)=O)[C@@H]1[C@@H](N(Cc2cc3ccccc3o2)C(=O)c2ccc(C)cc2)c2cc(OCCCO)ccc2N1C(=O)Cc1ccc(OC)cc1 (some centres not stated)
composite z-score [1]: -0.23 (inactive) | composite z-score [2]: 0.0544 | z-score [3]: -0.901 | z-score [4]: -2.07 (inactive) | z-score [5]: -0.0554 (inactive) | z-score [6]: -0.601 (inactive)

O=C(NCc1ccccc1)[C@@H]1c2ccccc2C(=O)N(Cc2ccccc2C(F)(F)F)[C@H]1c1ccc(CO)cc1
composite z-score [1]: 0.55 (inactive) | composite z-score [2]: 0.545 | z-score [3]: 0.0452 | z-score [4]: -3.17 (inactive) | z-score [5]: -0.496 (inactive) | z-score [6]: -0.841 (inactive)

CCCC[C@@H]1C[C@H]1[C@@H](NC(=O)c1cccs1)c1ccc(C(F)(F)F)cc1
composite z-score [1]: -0.011 (inactive) | composite z-score [2]: -0.289 | z-score [3]: -0.41 | z-score [4]: -0.891 (inactive) | z-score [5]: 0.984 (inactive) | z-score [6]: 0.516 (inactive)

Cc1ccc(S[C@]2(C(=O)NCC(F)(F)F)CC(=O)N(Cc3ccccc3C(F)(F)F)[C@@H]2c2ccc(CO)cc2I)cc1
composite z-score [1]: -0.485 (inactive) | composite z-score [2]: -0.0347 | z-score [3]: -0.115 | z-score [4]: -2.45 (inactive) | z-score [5]: 0.504 (inactive) | z-score [6]: 1.27 (inactive)

NC(N)=NCCCn1cc(CNC(=O)[C@@H](N)Cc2ccccc2)nn1
composite z-score [1]: 0.196 (inactive) | composite z-score [2]: -1.17 | z-score [3]: 0.139 | z-score [4]: -1.61 (inactive) | z-score [5]: 0.262 (inactive) | z-score [6]: -0.174 (inactive)

COC(=O)[C@@]1(Cc2ccc(F)cc2)[C@H]2c3cc(C(=O)N(C)C)n(CCc4ccc(O)c(OC)c4)c3C[C@H]2CN1C(=O)c1ccccc1
composite z-score [1]: -0.327 (inactive) | composite z-score [2]: -0.277 | z-score [3]: 0.845 | z-score [4]: -0.562 (inactive) | z-score [5]: -0.47 (inactive) | z-score [6]: -0.964 (inactive)

COC(=O)c1c2oc(c1C(=O)OC)C(=O)N(C)Cc1cn(nn1)C[C@H](Cc1ccccc1)NC(=O)N[C@H](CO)CC2
composite z-score [1]: 0.15 (inactive) | composite z-score [2]: -0.374 | z-score [3]: -0.38 | z-score [4]: -1.66 (inactive) | z-score [5]: 0.453 (inactive) | z-score [6]: 0.723 (inactive)

[N-]=[N+]=Nc1ccccc1[C@@H]1OC(c2ccc(OCCCO)cc2)=N[C@]1(Cc1ccccc1)C(=O)NCC(O)CO (some centres not stated)
composite z-score [1]: 2.53 (inactive) | composite z-score [2]: 0.747 | z-score [3]: -2.14 | z-score [4]: -3.18 (inactive) | z-score [5]: -0.358 (inactive) | z-score [6]: -0.228 (inactive)

CCCCN1CC=CC23O[C@@H]4/C=C\CCC(C)OC(=O)C4[C@H]2C(=O)N(C(CO)C(C)C)[C@@H]3C1=O (some centres not stated)
composite z-score [1]: 0.743 (inactive) | composite z-score [2]: 0.844 | z-score [3]: -0.36 | z-score [4]: -5.09 (inactive) | z-score [5]: -0.428 (inactive) | z-score [6]: -0.543 (inactive)

COC(=O)[C@@]1(Cc2ccc(F)cc2)[C@H]2c3cc(C(=O)N4CCCC4)n(CCc4ccc(O)c(O)c4)c3C[C@H]2CN1C(=O)c1ccccc1
composite z-score [1]: 1.19 (inactive) | composite z-score [2]: -0.892 | z-score [3]: -1.47 | z-score [4]: -4.67 (inactive) | z-score [5]: 0.333 (inactive) | z-score [6]: 0.303 (inactive)

CC(C)C[C@@H]1NC(=O)[C@@H]2C[C@H](C(=O)NCCCCCN)[C@H](c3ccc(O)cc3)N2C1=O
composite z-score [1]: 0.0938 (inactive) | composite z-score [2]: 0.725 | z-score [3]: 0.179 | z-score [4]: -1.88 (inactive) | z-score [5]: -0.223 (inactive) | z-score [6]: 0.0212 (inactive)
